# Screening results: PubChem BioAssay, National Center for Advancing Translational Sciences (NCATS)
# Shown is part of a subset that was picked to be rich in hits.
# Cycloheximide cs – counter-screen for Shiga toxin inhibitors: cycloheximide protein synthesis inhibition. cell reporter, cycloheximide protein synthesis inhibition counterscreen. max response, %. 300,000 compounds, 12% hits. AID 2314; in the data active means max response mostly above about 13%, no sharp cut-off; inactive means mostly below about 14%; further: read at 38.3 µM for the half of the compounds with a filed dose; 0% is about no effect
# TbPYK inhibitor – T. brucei pyruvate kinase inhibition. Q57TT1. TbPYK enzyme, Kinase-Glo Plus ATP luminescence, 45 min. Potency, µM (highest dose often 76.8 µM), for inactives: top-dose activity, negative = inhibition, most hits filed as inhibitors. 410,000 compounds, 0.12% hits. AID 624173; further: potency means the concentration at half of the fitted maximal effect; on the % scale 0 is the no-effect control and ±100 the full control effect; nearly all actives have a fitted effect of over 50% in size
#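 Luminescent Kinase-Glo Plus end-point after 45 min room-temperature reaction of T. brucei pyruvate kinase started with 130 uM ADP (final). Buffer TEA 50 mM pH 7.2 with KCl, MgCl2, BSA, Tween-20; titration-based qHTS with fitted concentration-effect curves.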
# LmPK inhibitor – LmPK (Leishmania mexicana) enzyme inhibition | Potency, µM (titrated, usually from 57.5 µM), inactives show at the top dose activity change, negative = inhibition, most hits filed as inhibitors | purified LmPK, Kinase-Glo ATP luminescence, 1 h | AID 1721 | Q27686 | 290,000 compounds, 0.37% hits; further: potency means the concentration at half of the fitted maximal effect; on the % scale 0 is the no-effect control and ±100 the full control effect
#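 Purified LmPK (0.1 nM) converted ADP (0.1 mM) to ATP with PEP (0.5 mM) in imidazole buffer pH 7.2 with KCl and MgCl2, 1 h at room temperature. ATP was read by Kinase-Glo luminescence; data normalized to uninhibited and no-enzyme controls.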
# Giardia FBPA inh – blocks Giardia fructose-bisphosphate aldolase activity. A8B2U2. purified Giardia FBPA. Potency, µM (highest dose often 59.6 µM), for the others: top-dose activity, negative = inhibition, hits mostly inhibitors. 290,000 compounds, 0.71% hits. AID 2451; further: potency means the concentration at half of the fitted maximal effect; on the % scale 0 is the no-effect control and ±100 the full control effect; nearly all actives have a fitted effect of over 55% in size
# Target sequence (A8B2U2 whole entry, looked up): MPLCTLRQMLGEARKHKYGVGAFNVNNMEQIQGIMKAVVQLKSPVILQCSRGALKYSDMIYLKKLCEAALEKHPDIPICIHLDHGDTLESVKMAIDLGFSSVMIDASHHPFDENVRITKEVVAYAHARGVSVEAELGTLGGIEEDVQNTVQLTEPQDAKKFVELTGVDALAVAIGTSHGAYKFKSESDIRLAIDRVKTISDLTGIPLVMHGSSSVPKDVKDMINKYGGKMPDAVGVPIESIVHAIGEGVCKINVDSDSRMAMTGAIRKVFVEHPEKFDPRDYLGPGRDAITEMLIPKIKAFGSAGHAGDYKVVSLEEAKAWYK
#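 Giardia FBPA (40 nM reagent) was preincubated 10 min at RT with compound (up to 57.5 uM final), then substrate plus GAPDH/TPI/NAD/arsenate coupling system with diaphorase/resazurin was added; resorufin fluorescence (525/598 nm) was read after 20 min.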
# Shiga inhibitor – Shiga toxin inhibition | 290,000 compounds, 9.2% hits | inhibition, % at 38.7 µM | Vero cells, Shiga toxin protein synthesis inhibition reporter; in the data active means inhibition mostly above about 28%, no sharp cut-off; inactive means mostly below about 43%; further: 0% is about no effect
# RE007 growth inh – less growth of the S. pombe RE007 Vpr strain | S. pombe RE007 Vpr strain, BacTiter-Glo ATP luminescence, 24 h | Potency, µM (doses to about 92.2 µM), without a hit: at the highest dose activity change, negative = less growth, most hits filed as inhibitors | 360,000 compounds, 0.21% hits | AID 651644; active means well fitted falling curve with a large enough effect; inconclusive means small, poorly fitted or top-dose-only effect; inactive means no such curve, though single readings can be large or run the other way; further: potency means the concentration at half of the fitted maximal effect; on the % scale 0 is the no-effect control and ±100 the full control effect; nearly all actives have a fitted effect of over 50% in size
#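 Fission yeast strain RE007, carrying one chromosomally integrated HIV-1 vpr copy, was seeded at OD 0.01 in PMG+AL medium with 23 nL pinned compound. After 24 h at 30 °C and 99% humidity, viability was read by BacTiter-Glo luminescence.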
# The depositor's hits bear a star; ? = inconclusive; / = no result given. Unless noted, the call rests on the fitted dose curve; in most records, active means well fitted curve in the direction sought with a large enough effect; inconclusive means small, poorly fitted or top-dose-only effect, or another doubt; inactive means no such curve, though single readings can be large; an effect the other way counts as inactive or inconclusive.
SMILES,Cycloheximide cs,TbPYK inhibitor,LmPK inhibitor,Giardia FBPA inh,Shiga inhibitor,RE007 growth inh
O=C(CCl)Oc1ccc2occ(C(=O)c3cccs3)c2c1,39*,4%,-16%,1%,50,-21%
COc1cccc(-c2cc(CC3(O)CCN(CCCc4ccccc4)CC3)on2)c1,6,4%,-3%,-6%,13,4%
Cc1ccc(/C=C2/SC(=S)N(CCCC(=O)Nc3ccc(O)cc3)C2=O)cc1,31*,5%,2%,-4%,25*,-8%
O=C(c1cc(-c2ccccc2)on1)N1CCCCCC1,29*,-5%,2%,1%,71*,-8%
COc1ccc(C(=O)COc2ccccc2C(N)=O)cc1,3,1%,0%,4%,19,12%
CCOC(=O)C1CCCN(C(=O)c2ccc(NC(=O)c3nsc4ccccc34)cc2)C1 (configuration not stated),/,0%,/,/,/,/
COc1ccc(NC(=O)COC(=O)Cc2cccs2)cc1Cl,/,-9%,/,/,/,-7%
O=C(NCCc1ccccc1)c1ccc(NCC2CCCO2)c([N+](=O)[O-])c1 (configuration not stated),43*,-2%,8%,-2%,117*,15%
COc1ccc(CNc2nc3ccccc3n2C(C)C)c(O)c1,1,-2%,14%,-5%,/,-10%
CC(=O)c1cccc(NC(=O)c2ccc(C(=O)Nc3cccc(C(C)=O)c3)nc2)c1,-4,4%,-4%,-9%,39,-2%
CCN(CC(=O)NCc1ccc(Cl)cc1)C(=O)CSCC(=O)Nc1cccc(C)c1,1,32%,2%,/,-1,-8%
CC(=O)OC1CC[C@]2(C)C(CC(OC(C)=O)[C@@]3(C)C4=CC(=O)OC(c5ccoc5)[C@]4(C)CCC23)C1(C)C (some centres not stated),/,/,/,-11%,/,/
O=S1(=O)CCC(NC(=S)Nc2ccccc2)C1 (configuration not stated),-2,1%,1%,4%,-6,25%
COc1cccc(NC(=S)NCc2cccnc2)c1,-3,-11%,0%,-1%,18,-8%
Cc1ccccc1CC(=O)N1CCOCC1,-2,2%,6%,9%,-3,-7%
O=C(Nc1nc2ccccc2s1)C1CCCO1 (configuration not stated),47*,2%,-9%,0%,89*,0%
O=c1c(O)cc(C2Oc3cc(O)cc(O)c3CC2O)cc2c(C3Oc4cc(O)cc(O)c4CC3O)cc(O)c(O)c12 (configuration not stated),/,/,/,0.89µM*,/,/
O=C(N/N=C/c1ccc(Br)cc1)c1ccc(F)cc1,35*,-8%,-3%,0%,47*,-5%
CCc1cccc(OCC(=O)Nc2ccc(S(=O)(=O)Nc3ncccn3)cc2)c1,/,-4%,/,/,/,/
COc1nc(Nc2ccc(OC)c(Cl)c2)nc(OC)n1,8,-4%,2%,1%,22,-5%
Cc1ccc(S(=O)(=O)N2CCOCC2)cc1C(=O)Nc1nc2ccccc2[nH]1,18*,1%,1%,-13%,13,-2%
Cc1ccccc1NC(=O)c1nnn(-c2ccc3c(c2)OCCO3)c1N,53*,-9%,-8%,/,80*,6%
COc1ccc(NC(=O)CSc2ccc3nc(-c4ccccc4)cn3n2)c(OC)c1,/,-3%,/,/,/,/
Cc1nn(-c2ccccc2)c(N)c1N=Nc1cccnc1,41*,-7%,2%,-1%,61*,-18%
Cc1onc(-c2ccccc2Cl)c1C(=O)N1CCCc2ccccc21,-4,?,1%,-6%,-13,0%
SMILES,Cycloheximide cs,TbPYK inhibitor,LmPK inhibitor,Giardia FBPA inh,Shiga inhibitor,RE007 growth inh
CC(C)CSC1=NSC2=NC(=O)/C(=C\c3ccccc3)C(=N)N12,38*,1%,2%,13%,77*,-1%
CC(/C=N/Nc1nc(C)cc(C)n1)=C\c1ccc(C(C)C)cc1,35*,9%,4%,-12%,59*,-22%
O=C(CSc1nc(-c2ccccc2Cl)ns1)NCc1ccco1,2,-3%,6%,2%,42,-9%
O=c1c(-c2cccs2)nc2cncnc2n1-c1ccccc1,/,/,/,12%,/,/
COc1ccc2sc(NC(=O)CC(C)C)nc2c1,39*,-9%,0%,0%,94*,?
Fc1ccc(CNC(=S)Nc2cccc(C(F)(F)F)c2)cc1,13*,-4%,5%,2%,18,11%
CCCCCCCCC(=O)c1c(OC)oc(C=O)cc1=O,/,-14%,/,/,/,-9%
Cc1nc2ccc3nc(NC(=O)c4ccc5c(c4)OCCO5)sc3c2s1,12*,-3%,-3%,5%,-13,-1%
CN(Cc1ccccc1)C(=O)[C@@H]1CCCN1C(=O)[C@@H]1CCCN1C(=O)c1ccccc1,/,-8%,/,/,/,10%
Clc1cccc(-c2csc(-c3nc(-c4ccc(Br)s4)cs3)n2)c1,/,0%,/,/,/,/
CCCCC/C=C\C/C=C\C/C=C\C=C\C(O)CCCC(=O)O (configuration not stated),/,/,/,5%,/,/
O=C(NCCC1=CCCCC1)c1ccc2c(c1)sc1nc(-c3ccc(F)cc3)cn12,/,-1%,/,/,/,/
Cc1cc(C(=O)Nc2cccc(C(=O)O)c2)oc1C,38*,?,?,-1%,81*,-4%
Nc1ccccc1-c1nc2ccccc2[nH]c1=O,58*,0%,-1%,14%,80*,-6%
CS(=O)(=O)c1ccccc1-c1nnc(NC(=O)c2ccc3ncsc3c2)o1,/,-26%,/,/,/,12%
COc1cccc(NC(=O)Cn2c(=O)n(Cc3ccco3)c(=O)c3cc(OC)c(OC)cc32)c1,/,-1%,/,/,/,/
COc1ccc2c(Cl)c(C(=O)NC3CCS(=O)(=O)C3)sc2c1 (configuration not stated),20*,1%,0%,1%,36*,26%
O=[N+]([O-])c1ccc2nc(/C=C/c3ccc(Cl)cc3)[nH]c2c1,60*,-2%,4%,?,153*,-26%
CCOC(=O)[C@]12CCC=C1N(Cc1ccc3c(c1)OCO3)C(=O)[C@H](CC(=O)N1CCC(c3ccccc3)CC1)C2,/,1%,/,/,/,4%
Cc1cccc(Nc2ncnc3ccccc23)c1,34*,-8%,-1%,-20%,30,-22%
Cc1cc2nn(-c3ccc(F)cc3)nc2cc1NC(=O)c1cccc([N+](=O)[O-])c1C,/,-6%,/,/,/,/
Cc1csc2ncc(C(=O)Nc3ccccc3Cl)c(=O)n12,-2,2%,2%,-1%,16,9%
O=C(CSCc1ccc(Cl)cc1)Nc1cccc(C(=O)O)c1,27*,-5%,-8%,18%,52*,?
